# Results: PubChem BioAssay (NCATS)
# Results filed as inconclusive are left out. A call without a number means that no potency is given here. Activity calls are given as the source filed them. The call rests on the fitted dose curve; tested in HEK293 reporter line.
# Test: qHTS for Inhibitors of the Functional Ribonucleoprotein Complex (vRNP) of Lassa (LASV) Arenavirus: Viability assay - alamar blue signal for LASV Primary Screen (AID 1347083); further: nearly all actives have a fitted effect of over 80% in size
# Conditions: cell viability, alamar blue fluorescence (LASV minigenome counter-screen); series mostly up to 57.5 µM
# Potency means the concentration at half of the fitted maximal effect.
row,Structure (SMILES),Potency
1,Cc1c(-c2ccc(O)cc2)n(Cc2ccc(OCCN3CCCCCC3)cc2)c2ccc(O)cc12,inactive
2,COC(=O)C1=CO[C@@H](C)[C@@H]2CN3CC[C@]4(C(=O)Nc5c4ccc(OC)c5OC)[C@H]3C[C@H]12,inactive
3,CCCCC(C)(C)[C@H](O)C=C[C@H]1[C@H](O)CC(=O)[C@H]1CC=CCCCC(=O)O,inactive
4,O=C1CCC[C@H]2[C@H]3CCCN4CCCC(=CN12)[C@@H]34,inactive
5,O=C(NCCCCN1CCOCC1)c1cc2ccccc2o1,inactive
6,Cc1ccc(C(=O)Nc2cccc(C(F)(F)F)c2)cc1Nc1nc(-c2cccnc2)nc2c1cnn2C,inactive
7,N#CC1(c2cccc(C(=O)Nc3cc(Oc4ccc5nc(NC(=O)C6CC6)sc5n4)ccc3F)c2Cl)CC1,inactive
8,C/C=C1/CN2CC[C@]34C(=C(C=O)[C@H]1C[C@@H]23)Nc1ccccc14,inactive
9,O=C1C[C@@H](c2ccc(O)cc2)Oc2cc(O)cc(O)c21,inactive
10,OC[C@@H]1[C@@H](O)[C@H](O)[C@H]2[C@@H](O)CCN21,inactive
11,C[N+](C)([O-])CCNc1ccc(NCC[N+](C)(C)[O-])c2c1C(=O)c1c(O)ccc(O)c1C2=O,inactive
12,Clc1ccc2c(c1)N=C(N1CCNCC1)c1ccccc1N2,inactive
13,O=C(O)CF,inactive
14,CC(C)c1nn(-c2c(Cl)cccc2Cl)c2nc(Cc3ccc(OCCO)cc3)[nH]c(=O)c12,217 nM (active)
15,CC1(C)OC1COc1c2occc2cc2ccc(=O)oc12 (stereo unspecified),inactive
16,CC(C)(O)C1OC2CCC3(C)C(O)(CCC4Cc5c([nH]c6ccccc56)C43C)C2=CC1=O (stereo unspecified),inactive
17,OCCCNc1cc(-c2ccnc(Nc3cccc(Cl)c3)n2)ccn1,193 nM (active)
18,COc1ccc(CCN(C)CCCC(C#N)(c2ccc(OC)c(OC)c2)C(C)C)cc1OC (stereo unspecified),inactive
19,CCN1C[C@]2(C)CC[C@H](OC)[C@@]34[C@H]1C1(OCO[C@@]15C[C@H](OC)C1C[C@]3(O)C5[C@H]1OC)[C@@H](O)[C@H]24,inactive
20,OC1(c2ccc(Cl)cc2)CCN(Cc2c[nH]c3ccccc23)CC1,inactive
21,O=S(=O)(c1cccc2c(Cl)cccc12)N1CCCNCC1,inactive
22,CS(=O)(=O)N(Cc1ccco1)CC(O)Cn1c2ccccc2c2ccccc21 (stereo unspecified),inactive
23,CN1C2CCC1CC(OC(=O)C1CCC(C(=O)OC3CC4CCC(C3)N4C)(c3ccccc3)c3ccccc31)C2 (stereo unspecified),inactive
24,O=S(=O)(c1cccc2c(I)cccc12)N1CCCNCC1,inactive
25,CNCC[C@H](Oc1ccc(C(F)(F)F)cc1)c1ccccc1,inactive
26,O=c1ccc2c(O)c3ccoc3cc2o1,inactive
